PAD4 inh – inhibitors of human PAD4. recombinant PAD4, RCA probe fluorescence polarization. inhibition, % at 6.36 µM. 330,000 tested, 0.41% active;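 active = percent inhibition above a cutoff equal to the mean of all tested compounds plus 3 SD, cut at about 15% in these data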
Target sequence (Q9UM07 whole entry, looked up): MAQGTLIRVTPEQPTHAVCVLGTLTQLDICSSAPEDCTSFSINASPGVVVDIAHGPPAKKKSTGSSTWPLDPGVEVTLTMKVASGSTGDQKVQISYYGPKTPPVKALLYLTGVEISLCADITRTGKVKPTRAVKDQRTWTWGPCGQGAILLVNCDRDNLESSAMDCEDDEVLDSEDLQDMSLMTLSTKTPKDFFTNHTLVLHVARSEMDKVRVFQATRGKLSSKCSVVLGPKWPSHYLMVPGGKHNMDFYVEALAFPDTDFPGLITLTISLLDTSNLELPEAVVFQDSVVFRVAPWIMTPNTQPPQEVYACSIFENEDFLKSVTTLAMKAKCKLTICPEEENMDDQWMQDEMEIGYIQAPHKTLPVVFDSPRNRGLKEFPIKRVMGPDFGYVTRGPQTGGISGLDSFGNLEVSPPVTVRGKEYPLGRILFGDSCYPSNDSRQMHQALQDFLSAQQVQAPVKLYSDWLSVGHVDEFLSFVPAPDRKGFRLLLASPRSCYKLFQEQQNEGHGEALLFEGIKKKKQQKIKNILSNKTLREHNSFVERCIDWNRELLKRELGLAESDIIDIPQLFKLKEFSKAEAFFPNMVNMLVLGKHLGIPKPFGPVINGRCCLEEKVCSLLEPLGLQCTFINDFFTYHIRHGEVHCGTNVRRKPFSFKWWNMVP
SIAE inh – blocks human sialic acid acetylesterase. Q9HAT2. SIAE FP-Rh probe binding, fluorescence polarization. 370,000 tested, 0.69% active. inhibition, % at 9.66 µM;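 active = inhibition above a cutoff: mean of compounds within the control limits plus 3 SD of those, cut at about 17% in these data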
Fam108B counter – blocks mouse Fam108B hydrolase in RBBP9 counter-screen | recombinant Fam108B, FP-Rh probe fluorescence polarization | AID 1947 | 300,000 tested, 0.33% active | inhibition, % at 9.51 µM;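 active = inhibition above the screen mean inhibition plus 3 SD, computed separately per campaign, cut at about 18% in these data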;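 note: inhibitors lower polarization as less probe binds the enzyme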
TCR-CD3 inh – inhibitors of human TCR-CD3 interaction. TAMRA-labeled TCR probe fluorescence, biochemical. inhibition, % at 9.4 µM. 360,000 tested, 0.37% active. AID 651800; in the data active = inhibition above about 19%;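 note: recombinant mutant TCR 2C K166C tagged with TAMRA read by polarization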
PME-1 inh – PME-1 (human) inhibition. 320,000 tested, 0.53% active. inhibition, % at 5.9 µM. recombinant PME-1, FP-Rh probe fluorescence polarization;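 active = inhibition above the campaign mean of all compounds plus 3 SD, cut at about 26% in these data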;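 note: competitive labeling of PME-1 active site by serine hydrolase directed probe; inhibitors block probe labeling so polarization falls and inhibition rises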
PRMT1 FP inh – PRMT1 (human) inhibition, primary screen; Q99873; recombinant PRMT1, activity-based probe fluorescence polarization; inhibition, % at 2.79 µM; 370,000 tested, 1.3% active; AID 652257;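 active = inhibition above about 21% made by adding two undisclosed values, limit read from the data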
Of the large screens only hits and unclear results are named; the others gave an inactive call. The list is not random: actives were taken first. Their share in the collection is about 2.6%.

O=C1CN(C(=O)c2ccccc2F)C(c2ccccc2)c2cc(F)ccc2N1 (stereo not given)	PME-1 inh 30
O=C(C1CCCO1)N1CCN(S(=O)(=O)c2ccc(F)cc2)CC1 (stereo not given)	PRMT1 FP inh 24
CCc1ccc(NC(=O)Nc2cccs2)cc1	PME-1 inh 34
COC(=O)N1C(=O)[C@](c2ccccc2)(C2CCCC2)N1C(=O)OC	PME-1 inh 70
O=S(=O)(c1ccc(-c2csc(Nc3ccc(Br)cc3)n2)cc1)N1CCCC1	PME-1 inh 38
Oc1cc(-n2cccn2)c(O)cc1-n1cccn1	PRMT1 FP inh 57
CCN(CC)S(=O)(=O)c1ccc2c(c1)nc(SCn1nnc3ccccc3c1=O)n2CC	PRMT1 FP inh 22
O=C(O)c1cc(N/N=C/c2ccc(N3CCOCC3)s2)ccc1Cl	SIAE inh 21, PRMT1 FP inh 33
CCC(CC)C(=O)Nc1cccc(C(=O)Nc2ccc(S(=O)(=O)Nc3ccc(C)cc3)cc2)c1	TCR-CD3 inh 24
Cc1cc(C)c(NC(=O)/C(=C/c2ccco2)c2ccccc2)c(C)c1	none
Cc1cccc(CCNC(=O)Cn2nc(-c3ccccc3)ccc2=O)c1	none (no result: PAD4 inh, Fam108B counter, TCR-CD3 inh, PME-1 inh)
COc1ccc(S(=O)(=O)N2CCCCCC2)cc1NC(=O)Cc1cc(OC)c(OC)c(OC)c1	PME-1 inh 57
Cc1ccc(-c2ccc(/C=N/N=C3/NC(=O)C(CC(=O)O)S3)o2)c([N+](=O)[O-])c1 (stereo not given)	none
CCN1CCC(O)(/C=C/c2ccc(C(C)C)cc2)C(C(=O)/C=C/c2ccc(C(C)C)cc2)C1 (stereo not given)	PRMT1 FP inh 24 (no result: PAD4 inh, Fam108B counter, PME-1 inh)
Cc1ccc(C(=O)OCC(=O)NC2CCCc3ccccc32)o1 (stereo not given)	none (no result: Fam108B counter)
Clc1ccc(CN2CCN(N=Cc3cccc(OCc4ccccc4)c3)CC2)cc1	none (no result: PAD4 inh, Fam108B counter, TCR-CD3 inh, PME-1 inh)
NNc1nc(C(F)(F)F)nc2ccccc12	none
CCOC(=O)N1CC=C2C(C#N)=C(N)C(C#N)(C#N)[C@H](c3ccc(OCC)c(OCC)c3)[C@H]2C1	none
C/C(=N\Nc1ccc(S(=O)(=O)Nc2ccccc2)cc1[N+](=O)[O-])c1ccncc1	none
COC[C@@H]1CCCN1c1cccc2c1S(=O)(=O)N(C1CC1)CC[C@@H](C)O2	none (no result: PAD4 inh, Fam108B counter, TCR-CD3 inh, PME-1 inh)
CCSC(=Nc1ccccc1)C1=C(O)COC1=O	SIAE inh 19
C[C@H]1[C@@H](OC(=O)NCc2ccco2)CC[C@@]23CCCN2C(=O)CCC[C@@H]13	none (no result: PAD4 inh, Fam108B counter, TCR-CD3 inh, PME-1 inh)
COC(=O)[C@]12C[C@H](CC(=O)NCc3ccc(C)o3)C(=O)N(Cc3ccccc3)C1=C[C@H](C1CCCC1)O[C@@H]2C	PRMT1 FP inh 22 (no result: PAD4 inh, Fam108B counter, PME-1 inh)
O=C(NCCc1c[nH]c2ccccc12)OCc1cn(Cc2ccc(F)c(F)c2)nn1	none (no result: PAD4 inh, Fam108B counter, TCR-CD3 inh, PME-1 inh)
COC(=O)[C@H](C(C)C)N(Cc1cn(Cc2ccccc2)nn1)S(=O)(=O)c1ccccc1Br	none (no result: PAD4 inh, Fam108B counter, TCR-CD3 inh, PME-1 inh)
COC(=O)C(C(=O)OC)[C@H]1C=C[C@@H](C(=O)NS(=O)(=O)c2ccc(C)cc2)N(C(C)=O)C1	none (no result: PAD4 inh, Fam108B counter, TCR-CD3 inh, PME-1 inh)
FC(F)(F)c1cccc(Cn2ccc3ccc(-c4ccc5ccn(Cc6cccc(C(F)(F)F)c6)c5c4)cc32)c1	none (no result: PAD4 inh, Fam108B counter, TCR-CD3 inh, PME-1 inh)
CCCCN1CC[C@@H](C)Oc2cc(Br)ccc2S1(=O)=O	none (no result: PAD4 inh, Fam108B counter, TCR-CD3 inh, PME-1 inh)
O=C(c1ccc(F)cc1)C1CCN(c2ncnc3sccc23)CC1	none (no result: PAD4 inh, Fam108B counter, TCR-CD3 inh, PME-1 inh)
CCCCCCCCNS(=O)(=O)CC1NCc2ccccc21 (stereo not given)	none (no result: PAD4 inh, Fam108B counter, TCR-CD3 inh, PME-1 inh)
O=C(CSc1nc2ccccc2c(=O)n1-c1ccc(F)cc1)Nc1ccc(Cl)c(S(=O)(=O)N2CCOCC2)c1	none
CN(C)c1ccc(N=Cc2ccco2)cc1	PAD4 inh 21 (no result: SIAE inh, TCR-CD3 inh, PRMT1 FP inh)
CCOC(=O)[C@]12CCC=C1N(Cc1ccccc1)C(=O)[C@H](CC(=O)NCc1ccc(C)o1)C2	PRMT1 FP inh 23 (no result: PAD4 inh, Fam108B counter, PME-1 inh)
O=C(O)c1cc(Nc2cc(Cl)c3nonc3c2[N+](=O)[O-])ccc1O	PRMT1 FP inh 65
C/C(=N\Nc1ccc(S(=O)(=O)Nc2ccccc2)cc1[N+](=O)[O-])c1ccc(N2CCOCC2)cc1	none
CC(C)Oc1cccc(-c2n[nH]c(=S)n2N=Cc2ccc(OCc3ccccc3)cc2)c1	none (no result: PAD4 inh, Fam108B counter, TCR-CD3 inh, PME-1 inh)
CCc1ccc(N2C(=O)C3CCCN3C2=S)cc1 (stereo not given)	none

Bioassay records from PubChem.
